The text below walks through data of PubChem BioAssay.

Experiment [1] has as its system Aerobactin synthetase IucA (Klebsiella pneumoniae). As to the kind of experiment: inhibition of K. pneumoniae IucA enzyme – biochemical, Tocris library, absorbance (AID 1345561; call rule not given here;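 note: 100% = enzyme without compound and 0% = no enzyme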). To be noted: purified IucA enzyme assay, absorbance (OD) read-out; stronger effect = lower value;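 tested at 8 µM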.
Experiment [2] is described as follows: viability loss with induced miR-34 in A549 – imaging, A549 dox-inducible miR-34, nuclei and caspase counts, primary screen (AID 1347080). The conditions noted are these: A549 miR-34 inducible, Hoechst nuclei count, 48 h.
Experiment [3] in a line: galactose survival enhancers in mitochondrial complex I cybrids – cell-based, galactose medium, ATP luminescence, primary screen (AID 1645843;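 active = z-score of at least 1.8 in each of two replicates, scored against plate mean and spread of sample wells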;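 note: positive z means more ATP and so rescue of galactose-driven cybrid death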). The conditions noted are these: complex I mutant cybrid cells, 72 h, stronger effect = higher value.
Setting [4] is: stronger effect = lower value, cell number ratio, induced over uninduced.
Setting [5] is: measured here: relative caspase fold change +Dox/-Dox.
Where [6] appears, read: measured here: total cells with miR-34 induction, stronger effect = lower value.
[7] abbreviates: measured here: total cells without miR-34 induction.

The source made the active and inactive calls.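 Rule for the calls, unless noted: active = compounds whose cell count with miR-34 switched on is under 0.7 times the count with it off; inactive = the rest.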

On to `Cc1ccc(CC2(O)CCN(CCOc3ccc(O)cc3)CC2)cc1`, for which the remaining activity in experiment [1] is 89.8% (inactive). Besides, the fold change in experiment [2] (setting [4]) was 0.939 (inactive); in experiment [2] (setting [5]), 2.38. Further, the cell count is 7760 in experiment [2] (setting [6]) and 8270 in experiment [2] (setting [7]). The z-score in experiment [3] was -0.49 (inactive).
For `O=S(=O)(c1cccc2cnccc12)N1CCNCC1`, in experiment [1], the remaining activity is 125% (inactive). For the same compound, the fold change in experiment [2] (setting [4]) was 1.05 (inactive); in experiment [2] (setting [5]), 0.794. Also, the cell count in experiment [2] (setting [6]) came out at 9210; in experiment [2] (setting [7]) it was 8760. Besides, the z-score in experiment [3] was -0.56 (inactive).
On to `COc1cc2c(cc1OC)C(c1ccc(N)cc1)=NNC(=O)C2`, for which the remaining activity in experiment [1] was 103% (inactive). Moreover, the fold change in experiment [2] (setting [4]) was 1.07 (inactive); in experiment [2] (setting [5]), 0.53. Further, the figures for the cell count in experiment [2] (setting [6]) and in experiment [2] (setting [7]) were 4030 and 3760, respectively. For the same compound, the z-score in experiment [3] was 0.045 (inactive).
On to `BrC1C(Br)C(Br)C(Br)C(Br)C1Br` (centres undefined), for which the remaining activity in experiment [1] was 107% (inactive). Moreover, the fold change in experiment [2] (setting [4]) is 1.04 (inactive); in experiment [2] (setting [5]), 1.17. In addition, the cell count is 7970 in experiment [2] (setting [6]) and 7680 in experiment [2] (setting [7]). The z-score in experiment [3] is -0.62 (inactive).
With `COc1cccc(CCc2ccccc2OCC[C@@H]2C[C@@H](O)CN2C)c1`, the remaining activity in experiment [1] is 109% (inactive). For the same compound, the figures for the fold change in experiment [2] (setting [4]) and in experiment [2] (setting [5]) were 1.04 (inactive) and 0.632, respectively. In addition, the figures for the cell count in experiment [2] (setting [6]) and in experiment [2] (setting [7]) were 7340 and 7050, respectively. The z-score in experiment [3] is -0.705 (inactive).
Turning to `COc1ccc([C@H]2CNC(=O)C2)cc1OC1CCCC1`, the remaining activity in experiment [1] was 113% (inactive). Further, the fold change was 0.966 (inactive) in experiment [2] (setting [4]) and 0.702 in experiment [2] (setting [5]). Besides, the values for the cell count in experiment [2] (setting [6]) and in experiment [2] (setting [7]) were 9600 and 9950, respectively. Moreover, in experiment [3], the z-score was -0.255 (inactive).
Take `COC(=O)[C@@H]1C2C[C@H]3c4[nH]c5ccccc5c4CCN3C[C@@H]2CC[C@@H]1O` (some centres undefined): the remaining activity in experiment [1] is 95.9% (inactive). The fold change was 0.91 (inactive) in experiment [2] (setting [4]) and 2.92 in experiment [2] (setting [5]). The cell count is 8430 in experiment [2] (setting [6]) and 9270 in experiment [2] (setting [7]). Also, in experiment [3], the z-score was 0.315 (inactive).
With `CN(C)c1nc(N)c(C(=O)Nc2cccnc2)nc1Cl`, the remaining activity in experiment [1] is 113% (inactive). Also, the fold change was 0.904 (inactive) in experiment [2] (setting [4]) and 1.39 in experiment [2] (setting [5]). For the same compound, the cell count in experiment [2] (setting [6]) came to 5930; in experiment [2] (setting [7]) it was 6560. Moreover, the z-score in experiment [3] is 0.61 (inactive).
`CC[C@@H]1Cn2c(c3nc(-c4ccccc4)nc-3n(C)c2=O)N1`: the remaining activity in experiment [1] is 108% (inactive). Further, the figures for the fold change in experiment [2] (setting [4]) and in experiment [2] (setting [5]) were 0.901 (inactive) and 1.44, respectively. Further, the cell count in experiment [2] (setting [6]) came out at 7600; in experiment [2] (setting [7]), 8440. For the same compound, the z-score in experiment [3] is -0.165 (inactive).
For `O=C(O)c1ccc(/C=C2/SC(=S)N(c3cccc(C(F)(F)F)c3)C2=O)cc1`, the remaining activity in experiment [1] is 83.1% (inactive). Moreover, the fold change in experiment [2] (setting [4]) was 0.837 (inactive); in experiment [2] (setting [5]), 1.71. The cell count in experiment [2] (setting [6]) turned out to be 8080; in experiment [2] (setting [7]), 9650. Also, the z-score in experiment [3] was -0.215 (inactive).
On to `COc1ccc(S(=O)(=O)N2c3ccc(Cl)cc3[C@](O)(c3ccccc3Cl)[C@@H]2C(=O)N2CCC[C@H]2C(N)=O)cc1OC`, for which the remaining activity in experiment [1] was 97.7% (inactive). Besides, the figures for the fold change in experiment [2] (setting [4]) and in experiment [2] (setting [5]) were 0.908 (inactive) and 1.22, respectively. For the same compound, the values for the cell count in experiment [2] (setting [6]) and in experiment [2] (setting [7]) were 8610 and 9480, respectively. Besides, in experiment [3], the z-score was 0.855 (inactive).
On to `C1CC[C@H]2[N]=[Pt]=[N][C@@H]2C1.O=C(O)C(=O)O`, for which the remaining activity in experiment [1] was 86.1% (inactive). Further, the fold change is 0.928 (inactive) in experiment [2] (setting [4]) and 1.09 in experiment [2] (setting [5]). In addition, the cell count in experiment [2] (setting [6]) was 4040; in experiment [2] (setting [7]), 4350. Further, the z-score in experiment [3] is 3.04 (active).
In the case of `N#Cc1ccc(NCCNCC(=O)N2CCC[C@H]2C#N)nc1`, in experiment [1], the remaining activity was 110% (inactive). For the same compound, the fold change is 0.825 (inactive) in experiment [2] (setting [4]) and 2.19 in experiment [2] (setting [5]). Moreover, the results for the cell count in experiment [2] (setting [6]) and in experiment [2] (setting [7]) were 8330 and 10100, respectively. Besides, the z-score in experiment [3] was 0.41 (inactive).
Turning to `Cn1cnnc1Sc1c([N+](=O)[O-])ncn1C`, in experiment [1], the remaining activity was 103% (inactive). The fold change in experiment [2] (setting [4]) was 0.949 (inactive); in experiment [2] (setting [5]), 1.89. Also, the cell count was found to be 8370 in experiment [2] (setting [6]) and 8820 in experiment [2] (setting [7]). The z-score in experiment [3] was -0.12 (inactive).
`CCOC(=O)c1ncc2[nH]c3cccc(OC(C)C)c3c2c1C`: the remaining activity in experiment [1] is 96.4% (inactive). For the same compound, the fold change is 0.924 (inactive) in experiment [2] (setting [4]) and 0.813 in experiment [2] (setting [5]). Moreover, the cell count in experiment [2] (setting [6]) is 5120; in experiment [2] (setting [7]), 5540. Besides, the z-score in experiment [3] is -0.64 (inactive).
On to `N[C@@H](Cc1cc(CP(=O)(O)O)cc(-c2ccccc2Cl)c1)C(=O)O`, for which the remaining activity in experiment [1] is 118% (inactive). In addition, the fold change in experiment [2] (setting [4]) was 0.967 (inactive); in experiment [2] (setting [5]), 1.52. Besides, the cell count in experiment [2] (setting [6]) is 9360; in experiment [2] (setting [7]), 9670. Also, the z-score in experiment [3] was 0.225 (inactive).
Turning to `N=C(N)S/C=C\C(=O)O`, in experiment [1], the remaining activity is 104% (inactive). Also, the fold change in experiment [2] (setting [4]) was 0.952 (inactive); in experiment [2] (setting [5]), 0.563. Also, the cell count in experiment [2] (setting [6]) was found to be 8330; in experiment [2] (setting [7]) it was 8750. For the same compound, the z-score in experiment [3] is -0.28 (inactive).
With `Cn1ccc2cc(NC(=O)Nc3cccnc3)ccc21`, in experiment [1], the remaining activity was 111% (inactive). Further, the fold change in experiment [2] (setting [4]) was 0.984 (inactive); in experiment [2] (setting [5]) it was 0.852. Also, the cell count in experiment [2] (setting [6]) turned out to be 8400; in experiment [2] (setting [7]), 8540. The z-score in experiment [3] is 0.405 (inactive).
Take `O=C1CC2(CCCC2)CC(=O)N1CCCCNCC1COc2ccccc2O1` (centres undefined): the remaining activity in experiment [1] was 102% (inactive). Besides, the fold change in experiment [2] (setting [4]) is 0.892 (inactive); in experiment [2] (setting [5]), 0.89. Further, the cell count came out at 8660 in experiment [2] (setting [6]) and 9710 in experiment [2] (setting [7]). For the same compound, in experiment [3], the z-score was -1.01 (inactive).
